Measured values published in PubChem BioAssay (NCATS).
Inconclusive results are not listed. Where a call stands in place of a potency, no number is given. Calls of active or inactive are those of the source. Unless noted, the call rests on the fitted dose curve; in most records, active means well fitted curve in the direction sought with a large enough effect; inconclusive means small, poorly fitted or top-dose-only effect, or another doubt; inactive means no such curve, though single readings can be large; an effect the other way counts as inactive or inconclusive.

Tests used:
[1] = target: Ubiquitin carboxyl-terminal hydrolase 1 (Homo sapiens) (UniProt O94782); experiment: Inhibitors of USP1/UAF1: Pilot qHTS (AID 504865); settings: purified USP1/UAF1, Ub-rhodamine cleavage fluorescence; series mostly up to 114 µM; further: nearly all actives have a fitted effect of over 35% in size; further: potency means the concentration at half of the fitted maximal effect
Summary of the method: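 Deubiquitinase activity followed as kinetic rhodamine fluorescence release from 150 nM Ub-Rho. 1 nM USP1/UAF1 with compound, after 15 min room-temperature preincubation, in HEPES pH 7.8 buffer containing TCEP, EDTA, BSA and Tween-20.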

[2] = target: DNA dC->dU-editing enzyme APOBEC-3G (Homo sapiens) (UniProt Q9HC16); experiment: qHTS for inhibitors of Vif-A3G interactions: Validation (AID 588379); settings: Vif-A3G protein interaction assay; series mostly up to 46.1 µM
Summary of the method: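 HeLa cells stably expressing Vif and A3G-eYFP, 700 cells/well, incubated overnight at 37 deg C, then exposed to compound overnight at 37 deg C. Inhibition of Vif-mediated degradation read as increased yellow fluorescence (Ex 488/Em 500-530) by laser-scanning cytometry.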

[3] = target: Voltage-gated inwardly rectifying potassium channel KCNH2 (Homo sapiens) (UniProt Q12809); experiment: qHTS Assay for Small Molecule Inhibitors of the Human hERG Channel Activity (AID 588834); settings: U2OS BacMam hERG, FluxOR thallium flux fluorescence; series mostly up to 46.1 µM;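 further: top concentration of the series differs between compounds; lower thallium flux fluorescence means stronger hERG block; nearly all actives have a fitted effect of over 50% in size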
Summary of the method: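 Kinetic FDSS fluorescence; U2OS + hERG BacMam (~100 virus particles/cell); FluxOR Tl+ flux; ~10 min cpd; AC50 (Hill).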

[4] = target: Luciferin 4-monooxygenase (Photinus pyralis) (UniProt P08659); experiment: Biochemical firefly luciferase enzyme assay for NPC (AID 624030);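 further: purified P. pyralis luciferase at 10 nM with luciferin and ATP substrate; nearly all actives have a fitted effect of over 70% in size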; settings: purified P. pyralis luciferase, luminescence, 5 min; series mostly up to 58.6 µM
Summary of the method: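 Counter-screen for direct inhibition of the luciferase enzyme by approved-drug library compounds, run at 10 nM enzyme in 50 mM Tris acetate (final). Luminescence was read within 5 min of enzyme-buffer addition and normalized to PTC124 versus DMSO (0%).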

[5] = S16 Schwann cell viability assay (CellTiter-Glo assay) (AID 624031); settings: S16 rat Schwann cells viability, 24 h; series mostly up to 57.5 µM;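 further: cellular ATP luminescence as a viability measure; nearly all actives have a fitted effect of over 70% in size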
Summary of the method: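 This viability control uses native rat S16 Schwann cells grown in DMEM plus 10% FBS. After a 24 h compound treatment at 37 °C, CellTiter-Glo luminescence reports ATP content, scaled against DMSO-treated and cell-free wells.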

[6] = Validation screen for small molecules that induce DNA re-replication in SW480 colon adenocarcinoma cells (AID 504364); settings: DNA re-replication phenotype (high-content imaging); series mostly up to 46.1 µM
Summary of the method: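 SW480 cells seeded at 250 per well were exposed to compound or DMSO for 48 hr at 37 C, 5% CO2, then stained with Hoechst for 40 min. DNA content per nucleus was imaged (405 nm ex, 500-530 nm em).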

[7] = target: Peptidyl-prolyl cis-trans isomerase NIMA-interacting 1 (Homo sapiens) (UniProt Q13526); experiment: qHTS Validation Assay to Find Inhibitors of Pin1 (AID 504536; active means well fitted inhibition curve with a large enough effect in the polarisation, with a control signal flat, not every such curve was filed as active; the % refers to the polarisation); settings: Pin1 fluorescence polarization peptide binding assay; series mostly up to 57.5 µM
Summary of the method: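 Fluorescence polarization competition: compounds (titration) displace HiFluor-488-labeled Pin1-1b peptide from Pin1 (0.3 uM final) in pH 7.5 HEPES buffer with DTT, 10 min at room temperature; %Activity normalized to no-enzyme wells, curves fitted.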

[8] = target: Phosphoglycerate kinase, glycosomal (Trypanosoma brucei brucei) (UniProt P07378); experiment: qHTS Validation Assay to Find Inhibitors of Phosphoglycerate Kinase (AID 504547); settings: enzymatic PGK inhibition, coupled luminescence read-out; series mostly up to 57.5 µM
Summary of the method: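 Substrate/PGK mix plus compound; reaction started with GAPDH (100nM final) to form 1,3-BPG; 60 min RT; Kinase-Glo Plus 10 min; luminescence. TEA 100mM pH 7.6, MgCl2 5mM, Tween-20 0.01%.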

[9] = target: phosphoglycerate mutase (Leishmania major) (UniProt Q4Q090); experiment: qHTS Validation Assay to Find Inhibitors of Phosphoglycerate Mutase (AID 504548); settings: biochemical enzyme activity; series mostly up to 57.5 µM
Summary of the method: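 Lm PGAM 1.25nM final; 100 mM TEA pH 7.6, 5 mM MgCl2, 0.01% Tween-20; 45 min RT; Kinase-GloPlus, 10 min; end-point luminescence. Enzyme-free wells as negative controls.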

[10] = qHTS for Inhibitors of ATXN expression: Validation (AID 588378); settings: cell-based ATXN2 expression reporter assay, luminescence; series mostly up to 57.1 µM; further: nearly all actives have a fitted effect of over 75% in size; further: potency means the concentration at half of the fitted maximal effect
Summary of the method: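 Luciferase luminescence (Bright-Glo) from an ATXN2-FFLuc HEK293 line after 24 h compound exposure at 37 °C, preceded by a CellTiter-Fluor fluorescence viability read. Serial dilutions of a reference ATXN2 inhibitor and a luciferase inhibitor served as controls.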

[11] = qHTS for Inhibitors of ATXN expression: Validation of Cytotoxic Assay (AID 588349); settings: cytotoxicity counter-screen for ATXN expression inhibitors, cell viability; series mostly up to 57.1 µM
Summary of the method: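 HEK293 cells were dosed with titrated compounds for 72 hr at 37 degrees C. Viability was read by CellTiter Glo luminescence, with intracellular ATP as the marker of cell survival.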

Chain of Ubiquitin carboxyl-terminal hydrolase 1 (Homo sapiens) (O94782 whole entry, looked up): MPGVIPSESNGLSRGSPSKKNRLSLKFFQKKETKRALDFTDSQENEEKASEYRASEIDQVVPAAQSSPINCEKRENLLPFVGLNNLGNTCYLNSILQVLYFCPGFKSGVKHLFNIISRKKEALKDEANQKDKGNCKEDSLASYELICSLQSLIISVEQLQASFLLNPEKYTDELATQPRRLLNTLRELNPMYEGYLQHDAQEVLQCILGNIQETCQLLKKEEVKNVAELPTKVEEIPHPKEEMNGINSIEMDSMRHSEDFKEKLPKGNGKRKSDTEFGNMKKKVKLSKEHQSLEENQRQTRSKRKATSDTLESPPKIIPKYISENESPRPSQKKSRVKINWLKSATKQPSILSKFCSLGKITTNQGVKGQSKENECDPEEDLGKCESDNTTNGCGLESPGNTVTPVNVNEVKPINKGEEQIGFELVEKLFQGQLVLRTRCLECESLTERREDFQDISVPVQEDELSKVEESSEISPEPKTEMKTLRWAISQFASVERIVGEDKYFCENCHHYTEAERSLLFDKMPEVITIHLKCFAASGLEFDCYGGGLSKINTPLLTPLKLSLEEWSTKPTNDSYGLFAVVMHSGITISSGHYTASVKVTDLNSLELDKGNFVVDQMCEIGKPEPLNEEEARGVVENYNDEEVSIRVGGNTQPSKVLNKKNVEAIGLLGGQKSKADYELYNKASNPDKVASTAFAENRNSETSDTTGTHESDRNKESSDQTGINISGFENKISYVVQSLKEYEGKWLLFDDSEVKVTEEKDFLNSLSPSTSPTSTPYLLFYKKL
Chain of DNA dC->dU-editing enzyme APOBEC-3G (Homo sapiens) (Q9HC16 whole entry, looked up): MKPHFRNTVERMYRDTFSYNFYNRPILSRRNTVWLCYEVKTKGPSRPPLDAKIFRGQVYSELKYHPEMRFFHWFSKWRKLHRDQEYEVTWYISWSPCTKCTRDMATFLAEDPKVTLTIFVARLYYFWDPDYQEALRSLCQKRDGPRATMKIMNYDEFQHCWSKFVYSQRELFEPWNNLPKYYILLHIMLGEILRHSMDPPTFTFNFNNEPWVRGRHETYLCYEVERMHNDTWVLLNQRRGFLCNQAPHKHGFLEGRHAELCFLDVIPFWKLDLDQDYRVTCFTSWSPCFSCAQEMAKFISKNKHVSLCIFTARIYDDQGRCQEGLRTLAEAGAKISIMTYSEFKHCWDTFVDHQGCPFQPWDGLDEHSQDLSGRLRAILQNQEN
Chain of Voltage-gated inwardly rectifying potassium channel KCNH2 (Homo sapiens) (Q12809 whole entry, looked up): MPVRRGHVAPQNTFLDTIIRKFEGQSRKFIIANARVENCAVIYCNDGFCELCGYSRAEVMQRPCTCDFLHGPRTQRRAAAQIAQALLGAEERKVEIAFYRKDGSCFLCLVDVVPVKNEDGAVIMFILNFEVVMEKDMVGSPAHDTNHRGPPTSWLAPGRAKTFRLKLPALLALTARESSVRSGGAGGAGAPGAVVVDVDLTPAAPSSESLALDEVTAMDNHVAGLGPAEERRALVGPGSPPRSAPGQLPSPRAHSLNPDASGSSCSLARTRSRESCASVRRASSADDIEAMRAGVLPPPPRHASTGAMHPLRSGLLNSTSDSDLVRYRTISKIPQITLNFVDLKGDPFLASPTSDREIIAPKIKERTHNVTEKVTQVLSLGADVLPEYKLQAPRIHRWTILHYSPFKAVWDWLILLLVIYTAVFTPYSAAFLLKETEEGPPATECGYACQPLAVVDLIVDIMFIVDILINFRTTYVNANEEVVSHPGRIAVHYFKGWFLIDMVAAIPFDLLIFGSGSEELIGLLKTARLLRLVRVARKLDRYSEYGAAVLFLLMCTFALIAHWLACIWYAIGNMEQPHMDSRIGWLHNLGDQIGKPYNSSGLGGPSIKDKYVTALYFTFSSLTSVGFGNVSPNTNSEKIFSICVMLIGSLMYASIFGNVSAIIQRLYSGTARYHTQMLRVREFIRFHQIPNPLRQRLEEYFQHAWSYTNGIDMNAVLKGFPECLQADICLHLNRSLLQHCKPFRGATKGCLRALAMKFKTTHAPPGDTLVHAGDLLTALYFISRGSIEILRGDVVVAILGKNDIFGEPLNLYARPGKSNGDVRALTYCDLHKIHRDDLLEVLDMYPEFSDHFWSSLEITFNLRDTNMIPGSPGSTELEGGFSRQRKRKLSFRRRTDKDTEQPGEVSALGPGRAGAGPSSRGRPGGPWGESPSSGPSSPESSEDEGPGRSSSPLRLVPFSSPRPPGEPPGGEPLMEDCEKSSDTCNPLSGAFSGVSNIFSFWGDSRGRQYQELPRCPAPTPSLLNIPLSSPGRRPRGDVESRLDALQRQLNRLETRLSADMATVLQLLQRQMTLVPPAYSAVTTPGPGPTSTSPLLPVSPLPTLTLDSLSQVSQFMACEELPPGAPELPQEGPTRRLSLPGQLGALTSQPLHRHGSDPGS
Chain of Luciferin 4-monooxygenase (Photinus pyralis) (P08659 whole entry, looked up): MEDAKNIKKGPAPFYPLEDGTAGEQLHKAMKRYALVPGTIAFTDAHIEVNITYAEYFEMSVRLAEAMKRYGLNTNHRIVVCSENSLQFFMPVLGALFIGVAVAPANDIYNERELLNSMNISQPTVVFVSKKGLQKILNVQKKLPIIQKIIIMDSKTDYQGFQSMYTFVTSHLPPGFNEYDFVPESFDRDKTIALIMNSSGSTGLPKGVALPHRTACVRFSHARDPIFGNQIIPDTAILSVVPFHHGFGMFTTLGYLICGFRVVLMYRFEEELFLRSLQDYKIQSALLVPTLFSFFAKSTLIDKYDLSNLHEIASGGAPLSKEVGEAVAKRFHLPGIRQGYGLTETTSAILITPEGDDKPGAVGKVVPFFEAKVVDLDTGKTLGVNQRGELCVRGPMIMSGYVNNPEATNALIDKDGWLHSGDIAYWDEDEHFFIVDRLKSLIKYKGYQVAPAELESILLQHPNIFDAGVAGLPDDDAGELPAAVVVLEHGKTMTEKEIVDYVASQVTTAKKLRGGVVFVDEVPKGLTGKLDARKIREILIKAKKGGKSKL
Chain of Peptidyl-prolyl cis-trans isomerase NIMA-interacting 1 (Homo sapiens) (Q13526 whole entry, looked up): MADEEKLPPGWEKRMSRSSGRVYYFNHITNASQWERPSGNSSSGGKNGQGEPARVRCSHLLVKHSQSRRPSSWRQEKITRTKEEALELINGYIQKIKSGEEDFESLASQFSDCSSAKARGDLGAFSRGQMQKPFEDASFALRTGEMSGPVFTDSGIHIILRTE
Chain of Phosphoglycerate kinase, glycosomal (Trypanosoma brucei brucei) (P07378 whole entry, looked up): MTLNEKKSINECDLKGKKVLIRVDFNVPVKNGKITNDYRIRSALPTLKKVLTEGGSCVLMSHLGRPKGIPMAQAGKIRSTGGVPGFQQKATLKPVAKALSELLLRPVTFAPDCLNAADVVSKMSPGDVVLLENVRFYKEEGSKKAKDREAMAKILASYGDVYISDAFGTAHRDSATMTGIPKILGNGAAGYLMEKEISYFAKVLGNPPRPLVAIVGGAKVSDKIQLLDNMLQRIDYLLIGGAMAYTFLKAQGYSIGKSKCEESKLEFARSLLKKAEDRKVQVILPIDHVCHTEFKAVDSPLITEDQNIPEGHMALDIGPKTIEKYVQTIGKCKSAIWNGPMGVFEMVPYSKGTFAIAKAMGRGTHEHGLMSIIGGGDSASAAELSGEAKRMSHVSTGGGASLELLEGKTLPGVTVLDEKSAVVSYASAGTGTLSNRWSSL
Chain of phosphoglycerate mutase (Leishmania major) (Q4Q090 1-553): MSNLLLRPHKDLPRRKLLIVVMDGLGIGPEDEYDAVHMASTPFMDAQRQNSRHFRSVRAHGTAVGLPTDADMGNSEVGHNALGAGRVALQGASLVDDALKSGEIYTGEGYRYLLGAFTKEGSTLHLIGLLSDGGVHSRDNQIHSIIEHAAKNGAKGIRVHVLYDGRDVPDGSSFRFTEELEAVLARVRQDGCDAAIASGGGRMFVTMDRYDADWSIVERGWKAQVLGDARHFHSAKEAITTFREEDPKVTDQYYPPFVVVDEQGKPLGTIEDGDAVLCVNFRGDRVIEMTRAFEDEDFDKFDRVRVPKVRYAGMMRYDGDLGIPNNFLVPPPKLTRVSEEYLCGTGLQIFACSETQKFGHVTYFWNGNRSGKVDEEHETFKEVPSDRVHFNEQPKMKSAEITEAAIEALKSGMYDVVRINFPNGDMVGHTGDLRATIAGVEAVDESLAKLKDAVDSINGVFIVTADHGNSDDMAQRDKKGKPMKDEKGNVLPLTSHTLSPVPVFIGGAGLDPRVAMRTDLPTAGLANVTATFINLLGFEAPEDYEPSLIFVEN

CCCCC(C=O)NC(=O)C(CC(C)C)NC(=O)OCc1ccccc1 (configuration not stated)
Potency [1]: inactive | outcome [2]: inactive

CC1(C)OC2CC3C4CC(F)C5=CC(=O)C=CC5(C)C4C(O)CC3(C)[C@]2(C(=O)CO)O1 (some centres not stated)
Potency [1]: inactive

N#Cc1c(N(CC(=O)O)CC(=O)O)sc(C(=O)O)c1CC(=O)O
Potency [1]: inactive | Potency [3]: inactive | outcome [4]: inactive | outcome [5]: inactive

CC1C(=O)OC2C(O)C34C5CC(C(C)(C)C)C36C(OC(=O)C6O)OC4(C(=O)O5)C12O (configuration not stated)
Potency [1]: inactive | outcome [2]: inactive

CN1CCN2c3ncccc3Cc3ccccc3C2C1 (configuration not stated)
Potency [1]: inactive | outcome [2]: inactive | Potency [3]: inactive | outcome [4]: inactive | outcome [5]: inactive

CN1CC(=O)N2C(Cc3c([nH]c4ccccc34)[C@H]2c2ccc3c(c2)OCO3)C1=O (some centres not stated)
Potency [1]: inactive | Potency [3]: inactive | outcome [4]: inactive | outcome [5]: inactive

OC(c1cc(C(F)(F)F)nc2c(C(F)(F)F)cccc12)C1CCCCN1 (configuration not stated)
Potency [1]: inactive

CN(C)CCN(Cc1ccc(Cl)cc1)c1ccccn1
Potency [1]: inactive | outcome [4]: inactive

COc1nccc(-c2c(-c3ccc(F)cc3)ncn2C2CCC(O)CC2)n1 (configuration not stated)
Potency [1]: inactive | outcome [2]: inactive

CCNC(=O)[C@H]1O[C@@H](n2cnc3c(N)nc(NCCc4ccc(CCC(=O)O)cc4)nc32)[C@H](O)[C@H]1O
outcome [6]: inactive | Potency [3]: inactive

CC(NCCc1ccc(O)cc1)C(O)c1ccc(O)cc1 (configuration not stated)
Potency [1]: inactive

C=CCc1cccc(C=NNC(=O)CN2CCN(Cc3ccccc3)CC2)c1O
outcome [7]: inactive | outcome [8]: inactive | outcome [9]: inactive | Potency [10]: 3.55 µM (active)

C[C@H]1O[C@@H](n2cc(F)c(=O)[nH]c2=O)[C@H](O)[C@H]1O
outcome [7]: inactive | outcome [8]: inactive | outcome [9]: inactive | Potency [1]: inactive | outcome [11]: inactive | Potency [10]: inactive

O=C(O)c1nc(=O)[nH]c(=O)[nH]1
Potency [1]: inactive | Potency [3]: inactive | outcome [4]: inactive | outcome [5]: inactive

N#CC(c1ccc(Cl)cc1)c1c(Cl)cc(-n2ncc(=O)[nH]c2=O)cc1Cl (configuration not stated)
Potency [1]: 79.4 µM (active) | Potency [3]: inactive | outcome [5]: inactive

Cc1ccc(NC(=O)c2cccc(N(C)C)c2)cc1NC(=O)c1ccc(O)cc1
Potency [1]: inactive | outcome [2]: inactive

CN[C@H]1[C@@H](O[C@@H]2[C@H](O[C@@H]3[C@@H](O)[C@@H](O)[C@@H](N=C(N)N)[C@@H](O)[C@@H]3N=C(N)N)O[C@H](C)[C@@]2(O)C=O)O[C@@H](CO)[C@@H](O)[C@H]1O
Potency [1]: inactive

Nc1ccn([C@@H]2O[C@H](CO)[C@@H](O)[C@H]2O)c(=O)n1
Potency [1]: inactive | outcome [2]: inactive

COc1c(C)c2c(c(O)c1CC=C(C)CCC(=O)OCCN1CCOCC1)C(=O)OC2
Potency [1]: inactive | Potency [3]: inactive | outcome [4]: inactive

Cc1cc(NC(=O)Nc2ccc(N(C)C)cc2)c2cc(F)cc(F)c2n1
Potency [1]: inactive | outcome [2]: inactive

NCC1CCC(C(=O)O)CC1 (configuration not stated)
Potency [1]: inactive | Potency [3]: inactive | outcome [4]: inactive | outcome [5]: inactive
